Source: PubChem BioAssay AID1626 (SRMLSC, 2009)
About 2,000 (0.91%) of roughly 220,000 compounds were called active. Not shown: some 2% with an inconclusive outcome. No stated cut-off is given here; in the data, inconclusive means inhibition above about 80% without an active follow-up result; inactive means below that; test concentration not stated here. The list is a sample of the results. Measured potencies and affinities stand elsewhere.

Experiment: M. tuberculosis H37Rv growth inhibitors, H37Rv strain (AID 1626);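 further: bacteria incubated seven days before Alamar blue readout; 0% = bacteria only wells and 100% = bacteria with antibiotic wells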
Details: active compounds read high, concentration not given here

| SMILES | inhibition |
| --- | --- |
| COc1ccc(-n2c(SCC(=O)O)nc3sc4c(c3c2=O)CCC4)cc1 | -7.18% (inactive) |
| CCCn1c(Nc2ccc(Cl)cc2)nc2ccccc21 | 3.28% (inactive) |
| Cc1nc2ccccc2n1Cc1n[nH]c(=S)n1-c1ccc(Cl)cc1 | -9.13% (inactive) |
| CCc1c(C)[nH]n(-c2nc(-c3ccccc3)cs2)c1=O | 5.2% (inactive) |
| NS(=O)(=O)c1ccc(N=Nc2c(-c3ccccc3)[nH]n(-c3nc(-c4ccccc4)cs3)c2=O)cc1 | 15.4% (inactive) |
| CC(C)[C@H](NC(=O)NCc1ccc(F)cc1)C(=O)O | -4.85% (inactive) |
| COc1ccc(C(NC(=O)c2ccc(F)cc2)c2ccccc2)cc1 (stereo not drawn) | -2.49% (inactive) |
| COc1ccc(-c2noc(CCCC(=O)Nc3cccnc3)n2)cc1OC | -1.27% (inactive) |
| CCOc1cc(CNc2ccc3c(c2)CCC3)ccc1OC | 46.6% (inactive) |
| COc1ccc(CNc2ccc3c(c2)CCC3)cc1OC | 45.5% (inactive) |
| CC(NC(=O)c1ccc(OC2CCN(S(=O)(=O)N(C)C)CC2)cc1)C1CC1 (stereo not drawn) | -9.26% (inactive) |
| CC(=O)c1ccc(N(C(=O)Cn2nnc3ccccc32)C(C(=O)NC2CCCCC2)c2cn(C)nc2C)cc1 (stereo not drawn) | -5.66% (inactive) |
| Clc1nc(-c2cccnc2)nc2scc(-c3ccccc3)c12 | 8.19% (inactive) |
| Clc1ncnc2scc(-c3ccccc3)c12 | -11.5% (inactive) |
| O=C(OCc1nc2ccccc2s1)c1ccccc1O | 16.7% (inactive) |
| Nc1ccc(C(=O)OCc2nc3ccccc3s2)cc1 | -2.83% (inactive) |
| O=C(COC(=O)c1ccc(Br)o1)Nc1nc2ccccc2s1 | -3.5% (inactive) |
| O=C(COC(=O)c1ccco1)Nc1nc2ccccc2s1 | -0.64% (inactive) |
| CC(OC(=O)C(NC(=O)c1ccco1)C(C)C)C(=O)Nc1ncc(Cl)cc1Cl (stereo not drawn) | -14.4% (inactive) |
| Cc1c(N=Cc2nc3ccccc3n2C)c(=O)n(-c2ccccc2)n1C | -8.83% (inactive) |
| CCN(CC)Cc1cc(C(=O)O)c(C)o1 | -8.95% (inactive) |
| Cc1ccc(C2(C)NC(=O)N(Cc3c(C)noc3C)C2=O)cc1 (stereo not drawn) | -0.8% (inactive) |
| O=C(Nc1ccc([N+](=O)[O-])cn1)C1CC1 | 5.22% (inactive) |
| O=C(NCc1cccc(Cl)c1)c1ccco1 | 0.19% (inactive) |
| CN1c2ccc([N+](=O)[O-])cc2CC2(C(=O)NC(=O)N(c3ccccc3)C2=O)C1c1ccccc1 (stereo not drawn) | 76.5% (inactive) |

| SMILES | inhibition |
| --- | --- |
| CN1c2ccc([N+](=O)[O-])cc2CC2(C(=O)NC(=O)NC2=O)C1c1ccccc1 (stereo not drawn) | 0.68% (inactive) |
| CN1C(=O)N(C)C(=O)C2(Cc3cc([N+](=O)[O-])ccc3N(C)C2c2ccccc2)C1=O (stereo not drawn) | -13.2% (inactive) |
| CC1CN2c3ccc([N+](=O)[O-])cc3CC3(C(=O)N(C)C(=O)N(C)C3=O)C2C(C)O1 (stereo not drawn) | -12.5% (inactive) |
| COc1ccc2nc(C)cc(Sc3nc4ccccc4s3)c2c1 | 0.98% (inactive) |
| COc1ccc(Cl)cc1N1C(=O)C2CCCN2C1c1sccc1C (stereo not drawn) | -9.7% (inactive) |
| CCCCC(Sc1nc(N)c(NC(=O)c2ccc(OC)cc2)c(=O)[nH]1)C(=O)O (stereo not drawn) | -2.8% (inactive) |
| Cc1ccc(OCC(=O)Nc2ccc(S(=O)(=O)Nc3ccccn3)cc2)c(C)c1 | -1.52% (inactive) |
| COc1ccc(/C=N/NC(=O)C(C)Sc2ccccn2)cc1[N+](=O)[O-] (stereo not drawn) | -3.03% (inactive) |
| CCOc1cccc(CN2CCCC(CCC(=O)NCc3ccccc3F)C2)c1O (stereo not drawn) | -1.53% (inactive) |
| CC1CCc2c(sc3nc(CSc4nnnn4C)[nH]c(=O)c23)C1 (stereo not drawn) | 42.6% (inactive) |
| CCCCNC(=O)Nc1cnn(CC)c1C(N)=O | -2.68% (inactive) |
| O=C1O/C(=C/c2ccccc2)c2ccccc21 | 2.2% (inactive) |
| O=C1O/C(=C\c2ccccc2)c2ccccc21 | 1.65% (inactive) |
| Nc1nnc(SCC(=O)N2CCN(c3ccccc3)CC2)n1-c1ccccc1 | -16.5% (inactive) |
| Cc1[nH]nc2c1C(=O)CCC2 | -7.75% (inactive) |
| O=c1ccnc(Sc2ncccc2[N+](=O)[O-])[nH]1 | 7.87% (inactive) |
| CC(C)(C)n1cnnc1Sc1ncccc1[N+](=O)[O-] | -0.66% (inactive) |
| Nc1nnc(Sc2ccc(Cl)cc2[N+](=O)[O-])s1 | 6.61% (inactive) |
| CC(C)(C)c1csc(Sc2ncccc2[N+](=O)[O-])n1 | 7.08% (inactive) |
| Cc1ccc(N/C=C(\C#N)S(=O)(=O)c2ccccc2)cc1 | 1.01% (inactive) |
| CC(=O)c1cc(-c2ccc(F)cc2)n(CCC(=O)Nc2cc(C)[nH]n2)c1C | 5.45% (inactive) |
| Cn1c(N)c(-c2nc3cccnc3n2C)sc1=S | 2.49% (inactive) |
| COc1cccc(OC)c1C(=O)Nc1cc(C)nn1-c1nc2ccccc2[nH]1 | 53.2% (inactive) |
| Cc1cc(NC(=O)c2ccccc2F)n(-c2nc3ccccc3[nH]2)n1 | 55.8% (inactive) |
| CC(=O)Nc1nc2ccccc2[nH]1 | -9.36% (inactive) |

| SMILES | inhibition |
| --- | --- |
| Cc1cc(NC(=O)c2cccs2)n(-c2nc3ccccc3[nH]2)n1 | 94.8% (inactive) |
| O=C(Nc1nc2ccccc2[nH]1)c1cccs1 | 56.3% (inactive) |
| COc1ccc(C(=O)Nc2cc(C)nn2-c2nc3ccccc3[nH]2)c(OC)c1 | 57.3% (inactive) |
| Cc1cc(NC(=O)c2ccc(C)s2)n(-c2nc3ccccc3[nH]2)n1 | 83.6% (inactive) |
| Cc1cc(NC(=O)c2ccccc2)n(-c2ccccc2)n1 | -5.06% (inactive) |
| OCC1(Cc2ccccc2)CCN(Cc2ccc(C(F)(F)F)cc2)CC1 | 10.2% (inactive) |
| CC1(C)C(c2ccc(Cl)cc2)=[N+]([O-])C2(CCCC/C2=N\O)N1O (stereo not drawn) | 2.14% (inactive) |
| O=C(N/N=C/c1cc(Br)cs1)c1ccc2c(c1)OCCO2 | 6.73% (inactive) |
| O=C(CSc1nnc(-c2ccco2)n1CC1CCCO1)c1ccc(F)cc1 (stereo not drawn) | -15.7% (inactive) |
| N#CCSc1nc2ccccc2c(=O)n1CC1CCCC1 | -2.18% (inactive) |
| CC(Sc1ccc(Br)cc1)C(N)=O (stereo not drawn) | -7.76% (inactive) |
| Cc1nc(N(C)C)c2sc(=S)n(-c3ccccc3)c2n1 | 0.72% (inactive) |
| C/C(=N\NS(=O)(=O)c1ccc([N+](=O)[O-])cc1)c1ccc(NC(=O)c2ccco2)cc1 | -1.1% (inactive) |
| C=CCNC(=O)CSc1nnc(-c2ccccc2Br)n1-c1cccc(C(F)(F)F)c1 | 5.16% (inactive) |
| Cc1cc(NC(=O)/C=C/c2ccccc2Cl)n(-c2nc3ccccc3[nH]2)n1 | 66.7% (inactive) |
| CCOc1ccccc1OCC(=O)Nc1nc2ccccc2[nH]1 | 9.65% (inactive) |
| Cc1cc(NC(=O)c2ccc(F)cc2F)n(-c2nc3ccccc3[nH]2)n1 | 4.49% (inactive) |
| Cc1cc(C)c(OCC(=O)Nc2nc3ccccc3[nH]2)c(C)c1 | 9.75% (inactive) |
| COc1cccc(C(=O)Nc2nc3ccccc3[nH]2)c1 | 46.1% (inactive) |
| COc1cc(C(=O)Nc2nc3ccccc3[nH]2)cc(OC)c1OC | 75.8% (inactive) |
| O=C(NCCc1nc2ccccc2[nH]1)c1ccc(Cl)c([N+](=O)[O-])c1 | -1.68% (inactive) |
| O=C(Nc1nc2ccccc2[nH]1)c1ccc([N+](=O)[O-])cc1 | 75% (inactive) |
| COCCn1c(SCC(=O)Nc2sc(C)c(C)c2C#N)nnc1-c1ccc(OC)cc1 | -11.5% (inactive) |
| CC(C)(C)C1CCc2onc(C(=O)O)c2C1 (stereo not drawn) | -7.72% (inactive) |
| C/C(=N\NC(=O)Cc1c(C)[nH][nH]c1=O)c1ccc2ccccc2c1 | -1.62% (inactive) |

| SMILES | inhibition |
| --- | --- |
| CC(C)C(=O)NNC(=O)c1cc2sccc2s1 | -9.47% (inactive) |
| Cc1cc(Br)c(NC(=O)CCl)c(Br)c1 | 10% (inactive) |
| CC(=O)Nc1sc(N/N=C\c2ccco2)nc1-c1cccs1 | 2.35% (inactive) |
| Cc1ccc(CONC(=O)c2ccc(OC(F)F)cc2)cc1 | -0.18% (inactive) |
| CC1(C)C(c2ccccc2)=[N+]([O-])CN1O | -10.2% (inactive) |
| Cc1cc(C)n(-c2nc3ccccc3[nH]c2=O)n1 | -9.01% (inactive) |
| O=S(=O)(N/N=C/c1cccc(OC2CSC2)c1)c1ccccc1 | 2.91% (inactive) |
| O=C(NCCCN1CCCC1=O)Nc1ccc(Cl)cc1 | -8.24% (inactive) |
| Cc1c(C(=O)Nc2ccc3c4c(cccc24)CC3)cccc1[N+](=O)[O-] | 13.3% (inactive) |
| Cc1ccc(-c2cc(C(=O)Nc3nccs3)c3ccccc3n2)o1 | 12.8% (inactive) |
| O=C(Nc1nc2c(s1)CCCC2)c1cc(-c2ccncc2)nc2ccccc12 | 10.1% (inactive) |
| Cc1csc(NC(=O)c2cnccn2)n1 | -4.5% (inactive) |
| O=C(Nc1nc2c(s1)CCCC2)c1cc(-c2ccccc2)nc2ccccc12 | 14.1% (inactive) |
| O=C(Nc1nccs1)c1cc(-c2ccncc2)nc2ccccc12 | -1.16% (inactive) |
| O=C(Nc1nccs1)c1cc(-c2ccccc2)nc2ccccc12 | 19% (inactive) |
| O=C(Nc1nc(-c2ccc(F)c(F)c2)cs1)c1cnccn1 | 10.2% (inactive) |
| Cc1ccc(-c2cc(C(=O)Nc3ccc(S(=O)(=O)Nc4nccs4)cc3)c3ccccc3n2)c(C)c1 | 69.9% (inactive) |
| CC(C)C1(C)N=C(c2ncccc2C(=O)O)NC1=O (stereo not drawn) | -2.93% (inactive) |
| Cc1nn(CC(=O)N2c3ccccc3NC(=O)C2(C)C)c(C)c1[N+](=O)[O-] | 0.71% (inactive) |
| Cc1c(NC(=O)C(C)OC(=O)Cc2ccccc2)c(=O)n(-c2ccccc2)n1C (stereo not drawn) | -13.3% (inactive) |
| O=C(O)Cn1nnc2ccccc21 | -9.61% (inactive) |
| CC(=O)Nc1ccccc1NC(=O)c1ccc(C)c(C)c1 | -3.12% (inactive) |
| Nc1c(C(=O)N/N=C/c2ccc([N+](=O)[O-])cc2)sc2nnc(-c3ccccc3)c(-c3ccccc3)c12 | -2.7% (inactive) |
